According to the supplement of paper PMC7156485:
Values joined by “and” are separate entries in the source; they are usually repeats but may differ in a detail not shown here. Identical values can stand only once. ± gives the standard deviation of the averaged measurements.

Legend:
Conditions in all cases: concentration: 10 µM; 24 h
HCC1569 [1] = assay: cell number relative to DMSO (% of DMSO); higher = more cells (less growth inhibition / toxicity)
How it was run: (§1)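 Compounds were applied at 10 µM for 24 h at 37 °C, in triplicate, to HCC1569 and TDF cells. The cells were then fixed and stained for H1.0, and nuclei were counterstained with DAPI. Nuclear H1.0 intensity or cell number is reported relative to the plate control as a percent, taking the median of replicates. Smoothing for positional effects was applied to HCC1569 values only.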

TDF [2] = assay: as above
How it was run: as §1

TDF [3] = assay: H1.0 immunofluorescence intensity relative to DMSO (% of DMSO); higher = stronger H1.0 induction, active = 120 or more
How it was run: as §1

HCC1569 [4] = assay: H1.0 immunofluorescence intensity relative to DMSO (% of DMSO); higher = stronger H1.0 induction, active = 140 or more
How it was run: as §1
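For H1.0 immunofluorescence intensity relative to DMSO in this document: TDF is a line of transformed human dermal fibroblasts of mesenchymal origin.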
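For cell number relative to DMSO in this document: TDF denotes transformed human dermal fibroblasts of mesenchymal origin.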

| Structure (SMILES) | cell number (HCC1569 [1]) | cell number (TDF [2]) | H1.0 immunofluorescence intensity (TDF [3]) | H1.0 immunofluorescence intensity (HCC1569 [4]) |
| --- | --- | --- | --- | --- |
| CSc1nc2ccc3nc(NC(=O)C(c4ccccc4)c4ccccc4)sc3c2s1 | 103 | 121 | 99.4 (inactive) | 94 (inactive) |
| CC1CC2OC2C=CC=CC(=O)Cc2c(Cl)c(O)cc(O)c2C(=O)O1 (centres undefined) [Radicicol] | 66.2 | 15.9 | 133 (active) | 121 (inactive) |
| Nc1ncnc2c1ncn2C1OC(C(=O)NC2CC2)C(O)C1O (centres undefined) [5'-(N-Cyclopropyl)carboxamidoadenosine] | 99.6 | 95.1 | 97.8 (inactive) | 93.6 (inactive) |
| COc1cc2ccccc2cc1C(=O)OC(C)C(=O)NCc1ccc(F)cc1 (centres undefined) [IP3K Inhibitor] | 102 | 107 | 98.7 (inactive) | 115 (inactive) |
| Clc1ccc(C(c2ccccc2Cl)C(Cl)Cl)cc1 (centres undefined) [1-(2-Chlorophenyl)-1-(4-chlorophenyl)-2,2-dichloroethane] | 96.1 | 106 | 98.3 (inactive) | 92.9 (inactive) |
| CC(C)(S)[C@H](N)C(=O)O [L-Penicillamine] | 100 | 102 | 98.5 (inactive) | 90.8 (inactive) |
| CC1=NN(c2ccccc2)C(=O)C1 | 101 | 111 | 93.5 (inactive) | 97.6 (inactive) |
| O=c1[nH]ccc2c(S(=O)(=O)N3CCCNCC3)cccc12 | 106 | 110 | 86 (inactive) | 104 (inactive) |
| COc1cc2c(cc1OC)C1C(C)c3ccc(OC)c(OC)c3CN1CC2 (centres undefined) [Corydaline] | 96.9 | 106 | 94.4 (inactive) | 84.2 (inactive) |
| Cl.Cl.O=C(O)COCCN1CCN(C(c2ccccc2)c2ccc(Cl)cc2)CC1 (centres undefined) [Cetirizine 2HCl] | 98.9 | 102 | 94.3 (inactive) | 104 (inactive) |
| C[N+](C)(C)CCOC(=O)CCC(=O)OCC[N+](C)(C)C.[Cl-].[Cl-] [Succinylcholine chloride] | 100 | 113 | 95.5 (inactive) | 84.7 (inactive) |
| COC(=O)C1C(O)CCC2CN3CCc4c([nH]c5ccccc45)C3CC21.Cl (centres undefined) [Yohimbine hydrochloride] | 99.8 | 113 | 93.8 (inactive) | 107 (inactive) |
| NC(N)=NN=Cc1c(Cl)cccc1Cl [Guanabenz] | 98.5 | 91.9 | 98.2 (inactive) | 118 (inactive) |
| CCCCCC=CCC=CCCCCCCCCC(=O)O [10(Z),13(Z)-Nonadecadienoic acid] | 98.3 | 96.2 | 109 (inactive) | 103 (inactive) |
| CC(N)(Cc1ccc(O)c(O)c1)C(=O)O (centres undefined) [Methyldopa] | 107 | 100 | 102 (inactive) | 94 (inactive) |
| Cn1cc(C2=C(c3ccc(Cl)cc3Cl)C(=O)NC2=O)c2ccccc21 | 86.2 and 92.3 | 100 and 111 | 104 (inactive) and 105 (inactive) | 158 (active) and 136 (inactive) |
| Nc1nc2ccccc2c2ccccc12 [6-phenanthridinamine] | 88.1 | 64.8 | 97.8 (inactive) | 117 (inactive) |
| CNCC(O)c1ccc(O)c(O)c1.O=C(O)C(O)C(O)C(=O)O [L-(+)-Epinephrine tartrate] | 104 | 97 | 93.2 (inactive) | 106 (inactive) |
| CCOP(=O)(OCC)C(=Cc1cc(C(C)(C)C)c(O)c(C(C)(C)C)c1)P(=O)(OCC)OCC | 90.7 | 101 | 93.9 (inactive) | 124 (inactive) |
| CN(C)c1ccc(C2Nc3ccc4ccccc4c3C3=C2C(=O)CC(C)(C)C3)cc1Br (centres undefined) | 91.7 | 79.3 | 113 (inactive) | 130 (inactive) |
| O=C(O)[C@@H]1C[C@H](C(=O)O)N1 [cis-Azetidine-2,4-dicarboxylic acid] | 103 | 101 | 105 (inactive) | 109 (inactive) |
| S=C([S-])OC1CC2CC1C1CCCC21.[K+] [D-609 potassium] | 100 | 104 | 95.2 (inactive) | 102 (inactive) |
| CCCC1CC(C(=O)NC(C(C)O)C2OC(SC)C(O)C(O)C2O)N(C)C1 (centres undefined) [Lincomycin] | 103 ± 1.5 | 113 ± 2.2 | 93.1 (inactive) | 93 (inactive) |

| Structure (SMILES) | cell number (HCC1569 [1]) | cell number (TDF [2]) | H1.0 immunofluorescence intensity (TDF [3]) | H1.0 immunofluorescence intensity (HCC1569 [4]) |
| --- | --- | --- | --- | --- |
| CN(C)CCC=C1c2ccccc2COc2ccccc21.Cl [Doxepin hydrochloride] | 100 | 95.2 | 93.1 (inactive) | 97.5 (inactive) |
| CCC(CO)Nc1nc(NCc2ccccc2)c2ncn(C(C)C)c2n1 (centres undefined) [Roscovitine] | 93.4 | 99 | 93.9 (inactive) | 103 (inactive) |
| CCCCCC=CCC=CCCCCCCCC(N)=O [Linoleamide] | 99.8 | 94.8 | 99.6 (inactive) | 99.2 (inactive) |
| NC(=O)c1ccccc1 [Benzamide] | 98.5 | 87.1 | 99.2 (inactive) | 107 (inactive) |
| O=C(O)CCCC=CCC1C2CCC(O2)C1CNNC(=O)Nc1ccccc1 (centres undefined) | 102 | 103 | 92.8 (inactive) | 99.7 (inactive) |
| Cl.Cl.Fc1ccc(C(c2ccc(F)cc2)N2CCN(CC=Cc3ccccc3)CC2)cc1 [Flunarizine.2HCl] | 97.6 | 105 | 92.2 (inactive) | 112 (inactive) |
| O=C1c2cccc(O)c2C(=O)c2c(O)cc(CO)cc21 [Aloe-emodine] | 95.7 | 89.9 | 97.3 (inactive) | 99.5 (inactive) |
| O=C(O)Cc1nn(Cc2nc3cc(C(F)(F)F)ccc3s2)c(=O)c2ccccc12 | 98.1 | 90.1 | 93.4 (inactive) | 97.7 (inactive) |
| COc1ccc2[nH]cc(CCNC(C)=O)c2c1 [Melatonin] | 101 ± 3.5 | 99.5 ± 3 | 93.4 (inactive) | 93.4 (inactive) |
| CC(=O)Oc1ccccc1C(=O)Oc1ccc(CO[N+](=O)[O-])cc1 [4-[(nitrooxy)methyl]phenyl 2-(acetyloxy)benzoate] | 50.1 | 66.5 | 110 (inactive) | 143 (active) |
| C=C1NC2(C(=O)COC(C)=O)C(CC3C4CCC5=CC(=O)C=CC5(C)C4C(O)CC32C)O1 (centres undefined) | 96.8 | 108 | 86 (inactive) | 101 (inactive) |
| COc1cc2ccc(=O)oc2cc1O [Scopoletin] | 101 | 113 | 101 (inactive) | 88.9 (inactive) |
| O=[N+]([O-])c1cc(S(=O)(=O)Nc2ccc(O)c3ccccc23)ccc1Cl [4-chloro-N-(4-hydroxy-1-naphthyl)-3-nitrobenzenesulfonamide] | 85.3 | 76.6 | 106 (inactive) | 115 (inactive) |
| N[C@H](C(=O)O)c1cc(O)cc(O)c1 [(S)-3,5-Dihydroxyphenylglycine] | 101 | 105 | 96.4 (inactive) | 97.4 (inactive) |
| CC1(C)SC2C(NC(=O)C(N)c3ccccc3)C(=O)N2C1C(=O)O (centres undefined) [Ampicillin] | 103 | 109 | 90 (inactive) | 108 (inactive) |
| NS(=O)(=O)c1cccc2c1c([N+](=O)[O-])cc1nc([O-])c([O-])nc12.[Na+].[Na+] [NBQX disodium] | 104 | 103 | 93.8 (inactive) | 91.8 (inactive) |
| O=C(O)CCCC=CCC1C(=O)CC(O)C1C=CC(O)CCc1ccccc1 (centres undefined) [17-Phenyl-trinor-prostaglanding E2] | 105 | 102 | 106 (inactive) | 97.5 (inactive) |
| CC[N+](CC)(CC)CCOc1cccc(OCC[N+](CC)(CC)CC)c1OCC[N+](CC)(CC)CC.[I-].[I-].[I-] [Gallamine triethiodide] | 101 | 99 | 98.8 (inactive) | 123 (inactive) |
| O=C(CCNNC(=O)c1ccncc1)NCc1ccccc1 [Nialamide] | 102.5 ± 0.38 | 103 ± 2.9 | 92.2 (inactive) | 100 (inactive) |
| CCN(CC)CC(=O)Nc1c(C)cccc1C.Cl.O [Lidocaine.HCl.H2O] | 99 | 99.8 | 89.5 (inactive) | 103 (inactive) |
| NC(C(=O)O)C1CC1C(=O)O [(2S,1'S,2'S)-2-(carboxycyclopropyl)glycine] | 105 | 110 | 85.1 (inactive) | 83.4 (inactive) |
| Cc1c(C(=O)O)c(O)cc2c1C(=O)c1c(O)c(C3OC(CO)C(O)C(O)C3O)c(O)c(O)c1C2=O (centres undefined) [Carminic acid] | 101 | 107 | 102 (inactive) | 99.8 (inactive) |
| NC(=O)c1cc[n+](CC2=C(C(=O)[O-])N3C(=O)C(NC(=O)C(c4ccccc4)S(=O)(=O)[O-])C3SC2)cc1.[Na+] (centres undefined) [Cefsulodin sodium salt hydrate] | 99.1 | 104 | 94.6 (inactive) | 94.3 (inactive) |
